This is part of a sample that, as a whole, favours compounds with a hit. Of some 83,000 tested, about 20% had one in any assay.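 Step 1: grow cells in 96-well plates. Step 2: add test compound at a single concentration. Step 3: incubate 48 h. Step 4: record percent growth.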 A number with no mark means an inactive call. Calls of active or inactive are those of the source.

In this assay the test system is OVCAR-5 ovarian. The assay is described as follows: NCI-60 one-dose screen, 48 h (100 = growth as untreated, 0 = no growth, -100 = all killed). Particulars: 10 µM unless noted. On the procedure: Growth inhibition of the OVCAR-5 human tumor cell line is measured as a screen for anti-cancer activity. Cells are grown in 96 well plates and exposed to the test compound for 48 hours. Compounds are tested at a single concentration, which is 10^-5 M for most compounds. The reported endpoint is percent growth (GI% or GIPRCNT), where numbers from 0 - 100% represent growth inhibition, and numbers from -100% - 0 represent cell death. For example, a value of 40 represents 60% growth inhibition. A value of 0 means no net growth occurred over the course of the experiment. A value of -40 indicates 40% of cells at the beginning of the experiment died by the end of the experiment. A value of -100 means all cells are dead at the end of the experiment.
NCI-60 Human Tumor Cell Lines Screen was performed using the standard one-dose NCI protocol, which is described in more detail at https://dtp.cancer.gov/discovery_development/nci-60/default.htm.
Compounds with GIPRCNT values below 10 were considered active. Activity score was based on GIPRCNT using the following formula: […]
Score is 0 for GIPRCNT values of 100 or above, 50 for GIPRCNT values of 0, and 100 for GIPRCNT values of -100.
`O=C(O)c1occ(Cl)c1Cl`: the growth is 96.5%.

`COc1ccc(-c2nc(SCC(C)C)nc(Nc3ccccc3)c2C#N)cc1`: the growth was 103%. The value for `Cc1nc(NC(=S)Nc2ccc(F)cc2)sc1C(=O)NNC(=S)Nc1ccc(F)cc1` was 86.3%; that for `N=C(N)c1ccc(-c2ccc(-c3cc(Cl)cc(Cl)c3)s2)cc1` was -78.3% (active). With `CCCCCCCCCCCCOC(=O)/C=C\C(=O)NC(N)=O`, the growth is 108%. For `COC1NC(Cl)=C(C#N)C(C#N)(C#N)C1(C)C` (stereo not given), the growth was 31.6%.

As for `COc1ccc2c(N)ncc(C#Cc3cc(C(=O)Nc4ccc(CN5CCN(C)CC5)c(C(F)(F)F)c4)cnc3C)c2c1`, the growth was -21.6% (active). The value for `COc1cccc2c1nc1cccc(OC)c1[n+]2[O-]` was 23.3%; that for `O=C(C(=O)N1CCOCC1)c1ccc(O[C@H]2O[C@H](CO)[C@@H](O)[C@H](O)[C@@H]2O)cc1` was 98.6%. On to `CC(C)(C)c1ccc([I+]c2ccc(C(C)(C)C)cc2)cc1`, for which the growth is 49.6%. The value for `CCCCCCCCCCCCCCCCC(=O)O.CCCCCCCCCCCCCCCCCC(=O)O.CCCCCCCCCCCCCCCCCC(=O)O.CCCCCCCCCCCCCCCCCC(=O)O.CCCCCCCCCCCCCCCCCC(=O)O.CO[CH-]OC12COC1CC(O)C1(C)C(O)C(OC(C)O)C3=C(C)C(OC(=O)C(O)C([NH-])c4ccccc4)CC(O)(C(OC(=O)c4ccccc4)C21)C3(C)C.[Cu+].[Zn].[Zn].[Zn].[Zn].[Zn]` (stereo not given) was 24.9%. As to `Nc1ccc(S(=O)(=O)Nc2cc(F)cc(F)c2)cc1`, the growth is 55.5%. `CCCCCCN(CCCCCC)CCC(=O)Nc1ccc(S(=O)(=O)c2ccc(NC(=O)CCN(CCCCCC)CCCCCC)cc2)cc1`: the growth was 82.9%.

With `COc1cc2cc3cc4cc(OC)c(OC)cc4c(C)[n+]3cc2cc1OC` (tested in a mixture with another compound), the growth was 104%. For the compound `N#Cc1c2cccnc2c2nnc3cc(Cl)c(Cl)cc3n12`, the growth is 89.3%.

As to `CC#Cc1nc(Nc2cc(C)[nH]n2)c2ccccc2n1`, the growth is 29.4% [100 µM]. For `CCOC(=O)NC1=NCC(C)(C)S1`, the growth was 98.9%.

With `O=C(/C=C1\C(=O)N(Cc2ccc([N+](=O)[O-])cc2)c2ccccc21)c1ccc(OCCN2CCCCC2)cc1`, the growth is -40.6% (active). The value for `OCC(O)C(O)CC1SCCS1` (stereo not given) was 106%. The value for `COc1ccc(C2CC(=O)c3c(O)cc(OC4OC(COC5OC(C)C(O)C(O)C5O)C(O)C(O)C4O)cc3O2)cc1O` (stereo not given) was 96.7%; that for `CC1C(=O)CCCC1=O` was 104%; that for `CC(=O)/C(=C\c1c(-c2ccccc2)[nH]c2ccccc12)S(=O)(=O)c1ccccc1` was 1.33% (active). The value for `CC[C@H](Nc1ncnc2nc[nH]c12)c1nc2cccc(NCc3ccc(C(=O)NO)o3)c2c(=O)n1-c1ccccc1` was 98.3%. On to `CCCCCCCCCCCCCCCCCC1=NCCN1CCNC(C)=O`, for which the growth is 91.7%. The value for `CCCCCCCCC1OC1CCCCCCCC(=O)O` (stereo not given) was 108%.

Regarding `COc1ccc2sc(-n3nc4nc5n(c(=O)c4c3N)-c3ccccc3Sc3ccccc3-5)nc2c1`, the growth is 126%.

Turning to `COc1ccc2cnc(N)c(C#Cc3cc(C(=O)Nc4ccc(CN5CCN(C)CC5)c(C(F)(F)F)c4)cnc3C)c2c1`, the growth is -39.3% (active). The value for `COc1ccc2c(c1)/C(=C/c1c(-c3cc(OC)c(OC)c(OC)c3)nc3sccn13)C(=O)N2` was 85.2%; that for `O=C(/C=C1\C(=O)N(Cc2ccccc2)c2ccccc21)c1ccc(OCCN2CCCCC2)cc1` was 39.8%. The value for `CC(=O)NCCN` was 102%; that for `COc1cccc(-c2cc(-c3cc4ccccc4oc3=O)nc(N)n2)c1` was 98.2%; that for `CCOC(=O)CCCCCCCCC(=O)OCC` was 112%. As for `COc1cc(C(=O)Nc2ccc(N(C)C)cc2)cc(OC)c1OC`, the growth is 94.7%. The value for `COC(=O)c1cc(Nc2ccc(O)c3c2C(=O)c2c([N+](=O)[O-])ccc(O)c2C3=O)cc(C(=O)OC)c1` was 50.4%; that for `O=C(Cc1ccccc1[N+](=O)[O-])c1ccc2c(c1)OCO2` was 104%; that for `CCCCCCCCCC[N+](C)(C)N` was 101%. The value for `CC(=O)O.[In]` was 105%; that for `O=C(/C=C\c1ccc(NCc2ccc(C(=O)O)cc2)cc1)CCl` was 114%.

On to `CCS(=O)(=O)OCCO[C@H]1Cc2cc3ccc(=O)oc3cc2OC1(C)C`, for which the growth was 107%.

As for `CCCCCCC(C)N(CC(C)(C)O)C(=O)c1ccc([N+](=O)[O-])cc1` (stereo not given), the growth is 106%.

(Values after PubChem BioAssay (NCI).)
